According to PubChem BioAssay (Tox21):
Several values for one entry are separate records, joined by “and”; a condition that tells them apart may be missing. Identical values can stand only once. Records with an inconclusive call do not appear. Activity calls are given as the source filed them. Calls come from the whole dose curve; as a rule, active = well fitted curve in the direction sought with a large enough effect in the repeat runs; inconclusive = weak or mixed curves; inactive = no such curve, though single readings can be large; an effect the other way counts as inactive or inconclusive.

Legend:
[1] = Human pregnane X receptor (PXR) small molecule agonists, qHTS cell viability counter screen (AID 1346977); note: nearly all actives have a fitted effect of over 50% in size
Method in brief: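 Cytotoxicity counter screen run in the same wells as the PXR luciferase assay, using PXR-Luc HepG2 cells in charcoal-stripped serum medium. Viability: CellTiter-Fluor fluorescence after 24hr compound treatment.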

[2] = Caspase-3/7 induction in HepG2 cells by small molecules, qHTS assay (AID 1346978); note: nearly all actives have a fitted effect of over 15% in size
Method in brief: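 Wild-type HepG2 cells (2,000/well) were settled 5 h at 37 C, 5% CO2, then exposed to compounds in DMSO for 17 h. Caspase-3/7 activity was read by luminescence 30 min after adding Caspase-Glo 3/7 reagent at room temperature.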

[3] = Caspase-3/7 induction in CHO-K1 cells by small molecules, qHTS cell viability counter screen (AID 1346979); note: nearly all actives have a fitted effect of over 35% in size
Method in brief: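 Cytotoxicity counter screen run in parallel with the caspase-3/7 assay: CHO-K1 cells, 16hr compound treatment at 37C, then CellTiter-Fluor for 1hr before fluorescence reading.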

[4] = Caspase-3/7 induction in CHO-K1 cells by small molecules, qHTS assay (AID 1346980); note: nearly all actives have a fitted effect of over 15% in size
Method in brief: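 Wild-type cells were seeded at 1,500 per well and settled 5 hr at 37 C, 5% CO2, then exposed to DMSO-dissolved compounds for 17 hr. Caspase-Glo 3/7 reagent was added, and luminescence was read after 30min at room temperature.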

[5] = Caspase-3/7 induction in HepG2 cells by small molecules, qHTS cell viability counter screen (AID 1346981); note: series mostly up to about 92 µM; nearly all actives have a fitted effect of over 30% in size
Method in brief: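 In this quantitative HTS counter screen, compounds delivered in DMSO were left on unmodified HepG2 cells for 16 hr at 37 C. Viability was then determined fluorometrically with CellTiter-Fluor, in parallel with caspase-3/7 induction in the same wells.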

[6] = biological target: Nuclear receptor subfamily 1 group I member 2 (Homo sapiens) (UniProt O75469); test: Human pregnane X receptor (PXR) small molecule agonists, qHTS assay (AID 1346982); note: nearly all actives have a fitted effect of over 35% in size; note: potency is the fitted concentration of half-maximal effect
Nuclear receptor subfamily 1 group I member 2 (Homo sapiens), sequence (O75469 whole entry, looked up): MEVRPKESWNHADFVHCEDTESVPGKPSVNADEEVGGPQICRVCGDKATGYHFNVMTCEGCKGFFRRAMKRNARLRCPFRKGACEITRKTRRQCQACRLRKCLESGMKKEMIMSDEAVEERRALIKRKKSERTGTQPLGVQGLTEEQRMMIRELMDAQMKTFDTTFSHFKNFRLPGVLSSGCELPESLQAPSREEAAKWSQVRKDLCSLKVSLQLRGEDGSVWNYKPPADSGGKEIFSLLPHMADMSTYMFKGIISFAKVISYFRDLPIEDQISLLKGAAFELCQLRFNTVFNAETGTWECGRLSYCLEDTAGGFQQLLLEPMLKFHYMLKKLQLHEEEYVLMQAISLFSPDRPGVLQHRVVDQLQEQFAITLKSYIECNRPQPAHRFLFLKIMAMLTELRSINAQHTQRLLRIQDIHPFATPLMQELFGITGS
Method in brief: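 Reporter HepG2 cells expressing PXR-Luc are cultured in charcoal-stripped FBS (5%), treated with compounds for 24 hr at 37 C, and assayed by ONE-Glo luminescence after 30 min at room temperature.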

[7] = biological target: Nuclear receptor subfamily 1 group I member 2 (Rattus norvegicus) (UniProt Q9R1A7); test: Rat pregnane X receptor (rPXR) activation by small molecules, qHTS assay (AID 1346983); details: rPXR luciferase reporter cells, One-Glo luminescence, 24 h; max activation: hits give high values; note: nearly all actives have a fitted effect of over 20% in size; note: potency is the fitted concentration of half-maximal effect
Nuclear receptor subfamily 1 group I member 2 (Rattus norvegicus), sequence (Q9R1A7 whole entry, looked up): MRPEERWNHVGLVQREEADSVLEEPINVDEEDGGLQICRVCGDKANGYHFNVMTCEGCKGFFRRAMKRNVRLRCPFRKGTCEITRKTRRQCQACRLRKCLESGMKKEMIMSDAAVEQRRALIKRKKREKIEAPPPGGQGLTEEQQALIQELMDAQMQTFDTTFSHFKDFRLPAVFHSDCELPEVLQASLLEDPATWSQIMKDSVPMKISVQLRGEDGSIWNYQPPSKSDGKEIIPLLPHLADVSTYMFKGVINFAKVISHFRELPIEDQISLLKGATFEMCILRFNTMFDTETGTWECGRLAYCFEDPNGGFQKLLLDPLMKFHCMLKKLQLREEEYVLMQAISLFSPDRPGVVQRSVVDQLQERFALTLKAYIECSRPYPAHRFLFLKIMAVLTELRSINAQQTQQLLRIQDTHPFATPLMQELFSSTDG
Method in brief: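 Cell-based rPXR luciferase reporter assay, 2,000 cells per well, rested 5hr at 37 C before compound addition in DMSO, then 24 hr at 37 C. One-Glo reagent was added and luminescence read after 30 min at room temperature.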

[8] = biological target: Nuclear receptor subfamily 1 group I member 2 (Homo sapiens) (UniProt O75469); test: CYP3A4 induction through human pregnane X receptor (PXR) by small molecules, qHTS assay (AID 1346984); note: nearly all actives have a fitted effect of over 40% in size; note: potency is the fitted concentration of half-maximal effect
Method in brief: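 Induction measured in HepG2-based DPX-2 cells co-expressing human PXR and a CYP3A4 promoter-driven luciferase. After a 24-hour compound exposure, cells received CYP3A4 luciferin substrate at 3uM final for 3 hours, and light output was then recorded.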

[9] = biological target: Cytochrome P450 2C19 (Homo sapiens) (UniProt P33261); test: Cytochrome P450 Family 2 Subfamily C Member 19 (CYP2C19) small molecule antagonists: luciferase reporter qHTS assay (AID 1671197); note: nearly all actives have a fitted effect of over 65% in size; note: potency is the fitted concentration of half-maximal effect
Cytochrome P450 2C19 (Homo sapiens), sequence (P33261 whole entry, looked up): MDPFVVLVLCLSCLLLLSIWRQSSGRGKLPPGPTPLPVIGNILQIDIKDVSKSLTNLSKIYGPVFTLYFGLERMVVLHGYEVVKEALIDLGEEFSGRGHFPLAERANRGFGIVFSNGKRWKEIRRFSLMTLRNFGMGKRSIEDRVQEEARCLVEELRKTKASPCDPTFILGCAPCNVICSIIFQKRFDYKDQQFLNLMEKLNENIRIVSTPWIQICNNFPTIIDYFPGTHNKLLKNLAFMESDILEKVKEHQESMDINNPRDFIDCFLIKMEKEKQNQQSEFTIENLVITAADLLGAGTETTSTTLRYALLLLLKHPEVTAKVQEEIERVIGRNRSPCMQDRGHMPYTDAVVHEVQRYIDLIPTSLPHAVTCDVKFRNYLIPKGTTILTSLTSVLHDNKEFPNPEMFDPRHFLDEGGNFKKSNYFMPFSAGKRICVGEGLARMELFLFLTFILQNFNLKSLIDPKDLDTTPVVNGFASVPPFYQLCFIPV
Method in brief: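 Quantitative high-throughput screen of the Tox21 library using CYP2C19 with proluciferin substrate. Reaction: NADPH regeneration, 37C, 1 h, after 10 min compound preincubation at room temperature. Readout: luminescence.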

[10] = biological target: Cytochrome P450 2C9 (Homo sapiens) (UniProt P11712); test: Cytochrome P450 Family 2 Subfamily C Member 9 (CYP2C9) small molecule antagonists: luciferase reporter qHTS assay (AID 1671198); note: series mostly up to about 120 µM; nearly all actives have a fitted effect of over 50% in size
Cytochrome P450 2C9 (Homo sapiens), sequence (P11712 whole entry, looked up): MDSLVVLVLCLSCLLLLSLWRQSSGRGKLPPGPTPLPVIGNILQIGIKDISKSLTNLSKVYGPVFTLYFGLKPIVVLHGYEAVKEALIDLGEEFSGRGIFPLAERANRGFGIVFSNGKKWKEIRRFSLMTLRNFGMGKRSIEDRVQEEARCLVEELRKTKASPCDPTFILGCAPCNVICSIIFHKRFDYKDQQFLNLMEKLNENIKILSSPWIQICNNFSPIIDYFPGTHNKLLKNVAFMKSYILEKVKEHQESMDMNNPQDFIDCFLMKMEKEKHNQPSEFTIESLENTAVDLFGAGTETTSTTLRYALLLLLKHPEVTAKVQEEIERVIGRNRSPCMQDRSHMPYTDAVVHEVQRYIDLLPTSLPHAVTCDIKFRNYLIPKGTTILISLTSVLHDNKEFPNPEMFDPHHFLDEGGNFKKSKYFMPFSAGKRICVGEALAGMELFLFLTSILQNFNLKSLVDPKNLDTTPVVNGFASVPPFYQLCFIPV
Method in brief: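 CYP2C9 activity was measured with a P450-Glo proluciferin substrate. Enzyme–substrate mix was held with compound for 10 min at room temperature, then NADPH regeneration solution was added for 1 h at 37C. Luciferin product was read as luminescence.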

[11] = biological target: Cytochrome P450 1A2 (Homo sapiens) (UniProt P05177); test: Cytochrome P450 Family 1 Subfamily A Member 2 (CYP1A2) small molecule antagonists: luciferase reporter qHTS assay (AID 1671199); note: nearly all actives have a fitted effect of over 50% in size; note: potency is the fitted concentration of half-maximal effect
Cytochrome P450 1A2 (Homo sapiens), sequence (P05177 whole entry, looked up): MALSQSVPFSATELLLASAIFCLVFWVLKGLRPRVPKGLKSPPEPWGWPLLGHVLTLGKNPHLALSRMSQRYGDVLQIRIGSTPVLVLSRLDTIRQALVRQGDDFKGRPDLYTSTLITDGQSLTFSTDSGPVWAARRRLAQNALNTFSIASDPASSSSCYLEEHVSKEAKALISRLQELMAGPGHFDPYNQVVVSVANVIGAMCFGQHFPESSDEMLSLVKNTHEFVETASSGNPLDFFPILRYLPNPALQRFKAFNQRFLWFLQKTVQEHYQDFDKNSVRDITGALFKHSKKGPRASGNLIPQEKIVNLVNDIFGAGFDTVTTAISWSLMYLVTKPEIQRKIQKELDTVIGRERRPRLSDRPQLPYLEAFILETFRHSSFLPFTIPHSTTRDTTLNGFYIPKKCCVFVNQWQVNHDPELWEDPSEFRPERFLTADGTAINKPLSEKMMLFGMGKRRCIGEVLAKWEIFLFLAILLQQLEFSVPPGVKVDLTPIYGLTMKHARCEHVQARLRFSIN
Method in brief: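 Steps: enzyme-substrate mix dispensed; test compounds and furafylline control pinned in; 10 min room temperature; NADPH regeneration solution added, 1 h; reaction stopped with luciferin detection reagent; luminescence read after 20 min.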

[12] = biological target: Voltage-gated inwardly rectifying potassium channel KCNH2 (Homo sapiens) (UniProt Q12809); test: Human Ether-a-go-go-Related Gene (hERG) channel small molecule antagonists: fluorescence cell-based qHTS assay (AID 1671200);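 note: hERG-expressing U2OS cells given a thallium stimulus after FluxOR II dye loading; series mostly up to about 77 µM; nearly all actives have a fitted effect of over 50% in size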
Voltage-gated inwardly rectifying potassium channel KCNH2 (Homo sapiens), sequence (Q12809 whole entry, looked up): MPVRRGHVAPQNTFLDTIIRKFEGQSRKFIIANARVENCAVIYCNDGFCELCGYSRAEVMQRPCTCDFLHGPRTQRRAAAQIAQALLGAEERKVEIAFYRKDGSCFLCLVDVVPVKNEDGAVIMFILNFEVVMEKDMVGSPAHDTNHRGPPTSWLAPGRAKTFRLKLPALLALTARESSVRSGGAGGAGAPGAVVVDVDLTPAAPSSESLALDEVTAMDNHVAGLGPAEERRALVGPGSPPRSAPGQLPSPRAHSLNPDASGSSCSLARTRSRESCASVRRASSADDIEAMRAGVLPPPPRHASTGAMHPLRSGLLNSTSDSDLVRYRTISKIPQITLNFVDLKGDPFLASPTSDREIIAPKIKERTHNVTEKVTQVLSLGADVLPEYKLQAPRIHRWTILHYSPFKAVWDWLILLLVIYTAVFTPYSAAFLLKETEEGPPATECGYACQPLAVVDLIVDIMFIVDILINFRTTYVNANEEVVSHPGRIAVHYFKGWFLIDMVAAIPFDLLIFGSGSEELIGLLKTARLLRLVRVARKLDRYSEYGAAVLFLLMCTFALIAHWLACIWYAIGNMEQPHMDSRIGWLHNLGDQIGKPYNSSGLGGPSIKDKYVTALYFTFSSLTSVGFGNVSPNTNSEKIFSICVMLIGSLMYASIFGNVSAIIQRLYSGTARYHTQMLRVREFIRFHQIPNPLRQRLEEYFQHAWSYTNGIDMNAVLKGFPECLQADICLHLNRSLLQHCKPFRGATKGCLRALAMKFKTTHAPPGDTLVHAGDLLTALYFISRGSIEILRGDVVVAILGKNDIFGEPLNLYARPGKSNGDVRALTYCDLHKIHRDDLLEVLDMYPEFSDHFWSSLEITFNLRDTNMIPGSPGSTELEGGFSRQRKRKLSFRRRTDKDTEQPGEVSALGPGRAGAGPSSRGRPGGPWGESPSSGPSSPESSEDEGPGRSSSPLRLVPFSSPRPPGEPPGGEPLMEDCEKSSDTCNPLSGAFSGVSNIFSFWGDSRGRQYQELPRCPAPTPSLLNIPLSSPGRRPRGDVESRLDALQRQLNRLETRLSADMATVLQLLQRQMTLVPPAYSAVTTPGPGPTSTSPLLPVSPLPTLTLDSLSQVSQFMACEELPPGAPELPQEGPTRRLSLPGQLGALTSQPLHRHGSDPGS
Method in brief: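 Fluorescence at 540 nm emission (480 nm excitation) was recorded kinetically for 2 min at 1-second intervals once the thallium-containing stimulus reached cells previously loaded with FluxOR II dye.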

[13] = biological target: Cytochrome P450 3A4 (Homo sapiens) (UniProt P08684); test: Cytochrome P450 Family 3 Subfamily A Member 4 (CYP3A4) small molecule antagonists: luciferase reporter qHTS assay (AID 1671201)
Cytochrome P450 3A4 (Homo sapiens), sequence (P08684 whole entry, looked up): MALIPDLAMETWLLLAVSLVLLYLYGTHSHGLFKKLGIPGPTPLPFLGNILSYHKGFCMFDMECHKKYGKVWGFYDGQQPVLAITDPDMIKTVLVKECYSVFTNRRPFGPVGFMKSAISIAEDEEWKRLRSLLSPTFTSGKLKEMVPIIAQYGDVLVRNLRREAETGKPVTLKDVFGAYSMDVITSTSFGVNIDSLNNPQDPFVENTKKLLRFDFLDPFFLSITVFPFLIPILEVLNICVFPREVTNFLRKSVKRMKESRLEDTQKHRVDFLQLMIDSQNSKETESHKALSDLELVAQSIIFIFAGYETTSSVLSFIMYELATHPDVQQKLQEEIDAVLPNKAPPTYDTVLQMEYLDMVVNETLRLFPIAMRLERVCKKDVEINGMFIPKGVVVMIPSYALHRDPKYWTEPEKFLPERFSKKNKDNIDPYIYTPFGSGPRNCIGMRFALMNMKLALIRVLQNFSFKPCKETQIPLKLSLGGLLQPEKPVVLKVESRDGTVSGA
Method in brief: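 qHTS, 1536-well. CYP3A4 + proluciferin substrate, cpd 10 min RT → NADPH regen 1 h RT → detection reagent 20 min → luminescence (RLU). Ketoconazole positive control.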

[14] = biological target: Nuclear receptor subfamily 1 group I member 2 (Homo sapiens) (UniProt O75469); test: Human pregnane X receptor (PXR) activation by small molecules, qHTS assay (AID 1346985); note: nearly all actives have a fitted effect of over 40% in size
Method in brief: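 DPX-2 cells (HepG2 co-transfected with a PXR response element and a CYP3A4-promoter luciferase construct) were seeded at 2,000 per well, rested 5 hr at 37C, then exposed to DMSO-dissolved compounds for 24 hr. Activation was read as luciferase luminescence.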

[15] = biological target: Cytochrome P450 2D6 (Homo sapiens) (UniProt P10635); test: Cytochrome P450 Family 2 Subfamily D Member 6 (CYP2D6) small molecule antagonists: luciferase reporter qHTS assay (AID 1671196)
Cytochrome P450 2D6 (Homo sapiens), sequence (P10635 whole entry, looked up): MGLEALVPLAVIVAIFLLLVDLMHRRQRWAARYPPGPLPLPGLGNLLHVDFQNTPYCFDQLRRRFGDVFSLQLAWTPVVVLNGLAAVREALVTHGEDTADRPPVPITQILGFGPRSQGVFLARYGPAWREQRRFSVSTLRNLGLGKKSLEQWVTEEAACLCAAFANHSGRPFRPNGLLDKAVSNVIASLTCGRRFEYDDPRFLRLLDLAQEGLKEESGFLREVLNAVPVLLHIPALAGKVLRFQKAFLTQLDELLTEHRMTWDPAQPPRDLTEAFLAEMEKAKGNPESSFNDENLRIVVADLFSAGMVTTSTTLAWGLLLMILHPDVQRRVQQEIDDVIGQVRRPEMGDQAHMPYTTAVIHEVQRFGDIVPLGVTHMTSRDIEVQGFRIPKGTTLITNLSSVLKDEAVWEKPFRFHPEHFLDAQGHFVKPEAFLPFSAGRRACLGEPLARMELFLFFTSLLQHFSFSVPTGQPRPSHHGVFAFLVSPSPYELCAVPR
Method in brief: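 Test chemicals meet CYP2D6 plus proluciferin substrate (10 min, RT); NADPH regenerating solution then drives turnover for 1 h. Detection reagent halts the reaction; luminescence measured after 20 min.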
% is set by controls: 0 for no effect and ±100 for the full control effect.

NC(=O)N[C@@H](CCC(=O)O)C(=O)O
inactive: Potency [1] | outcome [2] | Potency [3] | outcome [4] | Potency [5] | Potency [6] | max activation [7] -3.04% | Potency [8] | Potency [9] | Potency [10] | Potency [11] | Potency [12] | Potency [13]

CN(C)C(=O)Oc1ccc[n+](C)c1
inactive: Potency [1] | outcome [2] | Potency [3] | outcome [4] | Potency [5] | Potency [6] | max activation [7] -1.23% | Potency [8] | Potency [9] | Potency [10] | Potency [11] | Potency [12]

CC(=O)NC(=O)c1ccccc1O
inactive: Potency [1] | outcome [2] | Potency [3] | outcome [4] | Potency [5] | Potency [6] | max activation [7] -2.9% | Potency [8] | Potency [14] | Potency [15] | Potency [9] | Potency [12]

CCCCCC(C)N (stereo not drawn)
inactive: Potency [1] | outcome [2] | Potency [3] | outcome [4] | Potency [5] | Potency [6] | max activation [7] -3.3% | Potency [8] | Potency [14] | Potency [15] | Potency [9] | Potency [10] | Potency [11] | Potency [12] | Potency [13]

CN(C)[C@@H]1C(=O)C(C(=O)NCN2CCCC2)=C(O)[C@@]2(O)C(=O)C3=C(O)c4c(O)cccc4[C@@](C)(O)C3C[C@@H]12 (stereo partly drawn)
inactive: Potency [1] | outcome [2] | Potency [3] | outcome [4] | Potency [5] | Potency [6] | max activation [7] 1.07% and -3.86% | Potency [8] | Potency [10] | Potency [12] | Potency [13]
active: Potency [11] 17.4 µM

CC1=C(C/C=C(\C)CCC[C@H](C)CCC[C@H](C)CCCC(C)C)C(=O)c2ccccc2C1=O
inactive: Potency [1] | outcome [2] | Potency [3] | outcome [4] | Potency [5] | Potency [6] | max activation [7] -2.63% | Potency [9] | Potency [12] | Potency [13]
active: Potency [8] 11.2 µM

C[C@@H]1C[C@H]2[C@@H]3C[C@H](F)C4=CC(=O)C(Cl)=C[C@]4(C)[C@@]3(F)[C@@H](O)C[C@]2(C)[C@@]1(O)C(=O)CO
active: Potency [6] 2.11 µM | Potency [7] 100 nM | Potency [8] 12.6 µM | Potency [9] 8.71 µM
inactive: Potency [1] | outcome [2] | Potency [3] | outcome [4] | Potency [5] | Potency [11] | Potency [12]

Cc1ncc(COP(=O)(O)O)c(C=O)c1O
inactive: Potency [1] | outcome [2] | Potency [3] | outcome [4] | Potency [5] | Potency [6] | max activation [7] -2.51% | Potency [8] | Potency [15] | Potency [9] | Potency [10] | Potency [12] | Potency [13]
active: Potency [11] 17.4 µM

COc1ccc2cc1Oc1cc3c(cc1OC)CC[N+](C)(C)[C@H]3Cc1ccc(cc1)Oc1c(OC)c(OC)cc3c1[C@@H](C2)[N+](C)(C)CC3
inactive: Potency [1] | outcome [2] | Potency [3] | outcome [4] | Potency [5] | Potency [6] | max activation [7] 0.186% | Potency [8] | Potency [15] | Potency [9] | Potency [10] | Potency [11] | Potency [12] | Potency [13]

CC(=O)N1C[C@H](O)C[C@H]1C(=O)O
inactive: Potency [1] | outcome [2] | Potency [3] | outcome [4] | Potency [5] | Potency [6] | max activation [7] -1.61% | Potency [8] | Potency [15] | Potency [9] | Potency [10] | Potency [11] | Potency [12] | Potency [13]

CO[C@@]1(NC(=O)C(C(=O)O)c2ccc(O)cc2)C(=O)N2C(C(=O)O)=C(CSc3nnnn3C)CO[C@@H]21 (stereo partly drawn)
inactive: Potency [1] | outcome [2] | Potency [3] | outcome [4] | Potency [5] | Potency [6] | max activation [7] -4.79% | Potency [8] | Potency [14] | Potency [15] | Potency [9] | Potency [10] | Potency [11] | Potency [12] | Potency [13]

Cc1nc2ccc(CN(C)c3ccc(C(=O)N[C@@H](CCC(=O)O)C(=O)O)s3)cc2c(=O)[nH]1
inactive: Potency [1] | outcome [2] | Potency [3] | outcome [4] | Potency [5] | Potency [6] | max activation [7] -1.92% | Potency [8] | Potency [15] | Potency [9] | Potency [10] | Potency [12] | Potency [13]

CC(C)(C)C(=O)Oc1ccc(S(=O)(=O)Nc2ccccc2C(=O)NCC(=O)O)cc1
inactive: Potency [1] | outcome [2] | Potency [3] | outcome [4] | Potency [5] | Potency [6] | max activation [7] -2.02% | Potency [8] | Potency [15] | Potency [9] | Potency [11] | Potency [12]

CN(C)C(=O)Oc1cccc([N+](C)(C)C)c1
inactive: Potency [1] | outcome [2] | Potency [3] | outcome [4] | Potency [5] | Potency [6] | max activation [7] -2.37% | Potency [8] | Potency [15] | Potency [9] | Potency [10] | Potency [11] | Potency [12] | Potency [13]

CC[N+](CC)(CC)CCOc1cccc(OCC[N+](CC)(CC)CC)c1OCC[N+](CC)(CC)CC
inactive: Potency [1] | outcome [2] | Potency [3] | outcome [4] | Potency [5] | Potency [6] | max activation [7] -1.52% | Potency [8] | Potency [15] | Potency [9] | Potency [10] | Potency [11] | Potency [12]

N[C@H](C(=O)O)[C@@H](O)c1ccc(O)c(O)c1
inactive: Potency [1] | outcome [2] | Potency [3] | outcome [4] | Potency [5] | Potency [6] | max activation [7] -4.66% | Potency [8] | Potency [14] | Potency [15] | Potency [9] | Potency [10] | Potency [11] | Potency [12]

Nc1ccncc1N
inactive: Potency [1] | outcome [2] | Potency [3] | outcome [4] | Potency [5] | Potency [6] | max activation [7] -0.418% | Potency [8] | Potency [15] | Potency [9] | Potency [10] | Potency [11] | Potency [12] | Potency [13]
